From PubChem BioAssay (EPA / NIEHS)
Where “and” joins values, the source holds several entries; their conditions need not be identical. Equal entries are not always repeated. Results filed as inconclusive are left out. Where a structure was tested more than once in an assay, its records may differ in their call. Calls of active or inactive are those of the source. How the source made its calls, unless noted: active means hit-call score of the fitted dose curve at least 0.9, where 1 is the maximum; inactive means score below 0.9.

target: human Vitamin D Receptor (VDR), VDR (gene 7421) (UniProt P11473); assay: ATG_VDR_TRANS: Attagene TRANS-FACTORIAL HepG2 Assay for human Vitamin D Receptor (VDR) (AID 2283022; active means hit-call score of the fitted dose curve at least 0.9, where 1 is the maximum); details: not given
Sequence (P11473 whole entry, looked up, the tested form may be a part): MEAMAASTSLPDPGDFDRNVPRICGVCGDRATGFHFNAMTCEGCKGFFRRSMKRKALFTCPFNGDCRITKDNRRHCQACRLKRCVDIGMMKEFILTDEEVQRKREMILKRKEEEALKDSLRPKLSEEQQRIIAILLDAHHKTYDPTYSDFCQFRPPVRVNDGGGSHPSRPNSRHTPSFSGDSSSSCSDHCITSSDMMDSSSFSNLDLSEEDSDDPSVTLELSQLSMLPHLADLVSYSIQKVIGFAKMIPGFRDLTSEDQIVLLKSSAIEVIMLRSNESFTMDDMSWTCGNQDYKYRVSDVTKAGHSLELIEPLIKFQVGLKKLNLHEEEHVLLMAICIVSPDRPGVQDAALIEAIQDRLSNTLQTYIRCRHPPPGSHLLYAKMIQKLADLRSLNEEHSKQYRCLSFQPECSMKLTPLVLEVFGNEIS
How it was run: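 Steps: transfect HepG2 with GAL4-UAS-driven reporter constructs; dose compounds 24 h; isolate RNA, reverse-transcribe, PCR-amplify with 6-FAM-labelled primer extension and HpaI digestion; quantify fragments by capillary electrophoresis relative to DMSO.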

SMILES | outcome
CCCCCCOC(=O)c1ccccc1O | inactive
O=C(O)C(F)(F)C(F)(F)C(F)(F)C(F)(F)F | inactive
O=C(O)C(F)(F)C(F)(F)C(F)(F)F | inactive
C1COCCN1 | inactive
CC(=O)Nc1ccc(N=Nc2cc(C)ccc2O)cc1 | inactive
CC(C)(C)c1ccc(OC2CCCCC2O)cc1 (configuration not stated) | inactive
FC(F)(F)C(F)(F)C(F)(F)CI | inactive
CC(C)(C)C(=O)CC(=O)C(F)(F)C(F)(F)C(F)(F)F | inactive

read-out: not listed separately; assay: BSK_3C_SRB: Viability Assessment in the BioMAP Diversity Plus: 3C Assay (AID 2283023); details: primary human endothelial cells (HUVEC);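 further: cells read 24 h after compound dosing; fitted both ways against DMSO so a hit may be signal rise or drop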
How it was run: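 Absorbance at 560 nm of sulforhodamine B-stained (0.1%) total protein served as a cytotoxicity readout in human umbilical vein endothelial cells, 24 h after chemical treatment. Signal was fitted bidirectionally relative to DMSO.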

SMILES | outcome | AC50
OCC(F)(F)C(F)(F)C(F)(F)C(F)F | inactive | –
Oc1ccc(Nc2ccccc2)cc1 | inactive | –
O=C(O)C(F)(F)C(F)(F)OC(F)(F)F | inactive | –
CCCCCCOC(=O)c1ccccc1O | – | 39.5 µM (active) and 43.2 µM (active)
O=S(=O)(O)C(F)(F)C(F)(F)C(F)(F)C(F)(F)C(F)(F)C(F)(F)C(F)(F)F | inactive | –
O=C(O)C(F)(F)C(F)(F)C(F)(F)C(F)(F)F | inactive | –
O=C(O)C(F)(F)C(F)(F)C(F)(F)F | inactive | –
C=CC(F)(F)C(F)(F)C(F)(F)C(F)(F)C(F)(F)C(F)(F)C(F)(F)C(F)(F)C=C | inactive | –
CC(=O)Nc1ccc(N=Nc2cc(C)ccc2O)cc1 | inactive | –
N=C(N)C(F)(F)C(F)(F)C(F)(F)C(F)(F)C(F)(F)C(F)(F)C(F)(F)F | inactive | 54.9 µM (active)
O=C(O)C(F)(F)C(F)(F)C(F)(F)C(F)(F)C(F)(F)C(F)(F)C(F)(F)C(F)(F)Cl | – | 52.5 µM (active) and 45.1 µM (active)
O=P(O)(O)OCCC(F)(F)C(F)(F)C(F)(F)C(F)(F)C(F)(F)C(F)(F)F | inactive | –
CCCCCCCOC(=O)c1ccccc1C(=O)OCCCCCCC | inactive | –
CCCCCCCCCCCCCCCC[N+](C)(C)Cc1ccccc1 | inactive | –
FC(F)(F)C(F)(F)C(F)(F)CI | inactive | –
O=C(O)C(F)(F)C(F)(F)C(F)(F)C(F)(F)C(F)(F)C(F)(F)C(F)(F)C(F)(F)C(F)(F)C(F)(F)C(F)(F)C(F)(F)C(F)(F)F | inactive | –
O=C(O)C(F)(F)C(F)(F)C(F)(F)C(F)(F)C(F)(F)C(F)(F)C(F)(F)C(F)(F)C(F)(F)C(F)(F)C(F)(F)C(F)(F)F | inactive | –
CC(C)(C)C(=O)CC(=O)C(F)(F)C(F)(F)C(F)(F)F | inactive | 48.3 µM (active)
FC(F)(F)C(F)(F)C(F)(F)C(F)(F)C(F)(F)C(F)(F)CC1CO1 (configuration not stated) | inactive | –
O=C(O)C(F)(F)C(F)(F)C(F)(F)C(F)(F)C(F)(F)C(F)(F)C(F)(F)C(F)(F)C(F)(F)C(F)F | – | 47.3 µM (active) and 49.5 µM (active)
O=C(O)C(F)(OC(F)(F)C(F)(OC(F)(F)C(F)(OC(F)(F)C(F)(F)C(F)(F)F)C(F)(F)F)C(F)(F)F)C(F)(F)F (configuration not stated) | inactive | –
FC(F)(F)C(F)(F)C(F)(F)C(F)(F)C(F)(F)CCI | inactive | –
